# A selection: hits, their analogues and other compounds. The true share with any hit is near 3.5%.
# TEAD-YAP block = TEAD-YAP interaction inhibition. AID 1259422. inhibition, % at 9.12 µM. HEK-TIYL cells, TEAD-Gal4/YAP UAS-luciferase luminescence. 640,000 compounds, 1.4% hits; in the data active means inhibition above about 32%;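 further: 0% = median of test compound wells and 100% = reference inhibitor wells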
# FBW7 act = activators of human E3 ligase FBW7 | Q969H0 | AlphaScreen FBW7–phospho-cyclin E peptide binding, activator screen | normalized activity (activation), % at 26.1 µM | 650,000 compounds, 0.13% hits; in the data active means normalized activity above about 1.9%;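 further: purified mutant Fbw7 with reduced substrate affinity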
# GPR151 activ = activators of human GPR151; AID 1508602; 650,000 compounds, 1% hits; activation, % at 11.2 µM; Q8TDV0; PathHunter beta-arrestin GPR151 cells, luminescence; in the data active means activation above about 4.9%;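 further: 0% = median of compound wells and 100% = cells with positive control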
# MITF primary = blocks human microphthalmia-associated transcription factor. O75030. AlphaScreen MITF homodimerization, bead proximity signal. inhibition, % at 2.6 µM. 650,000 compounds, 0.91% hits. AID 1259374; in the data active means inhibition above about 50%;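 further: 0% = vehicle wells with protein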
# Target sequence (O75030 whole entry, looked up): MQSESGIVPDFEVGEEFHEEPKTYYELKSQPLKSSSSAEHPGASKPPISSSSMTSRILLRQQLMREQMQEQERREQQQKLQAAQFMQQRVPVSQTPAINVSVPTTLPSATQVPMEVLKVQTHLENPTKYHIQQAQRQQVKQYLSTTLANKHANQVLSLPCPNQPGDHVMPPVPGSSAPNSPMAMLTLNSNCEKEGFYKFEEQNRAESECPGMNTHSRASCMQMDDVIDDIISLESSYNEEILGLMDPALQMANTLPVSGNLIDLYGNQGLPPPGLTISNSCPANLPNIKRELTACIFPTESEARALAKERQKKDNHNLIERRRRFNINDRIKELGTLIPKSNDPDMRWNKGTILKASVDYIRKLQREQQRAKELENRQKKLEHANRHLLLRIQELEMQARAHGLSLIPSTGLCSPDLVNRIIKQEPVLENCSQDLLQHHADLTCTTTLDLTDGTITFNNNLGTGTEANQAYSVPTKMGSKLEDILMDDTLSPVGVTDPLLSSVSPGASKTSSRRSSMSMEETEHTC
# An asterisk follows results filed as active; ! = repeats disagree.
SMILES,TEAD-YAP block,FBW7 act,GPR151 activ,MITF primary
CCC(CO)Nc1ccc2ncc(-c3ccc(C(C)=O)s3)n2n1 (configuration not stated),47*,0,-1,19
COc1ccc(S(=O)(=O)N(C)CC(=O)Nc2ccc(F)c(Cl)c2)cc1OC,-1,0,1,6
O=C(/C=C/c1cccs1)NC(=S)NNC(=O)c1ccccc1O,81*,-1,4,40
Cc1ccc(C2=N/C(=C\c3ccc(OCc4ccccc4)cc3)C(=O)O2)cc1[N+](=O)[O-],4,0,-1,4
COCCNc1ccnc2c(-c3ccc(CCC(=O)O)cc3)cnn12,50*,0,-3,15
CCN(CC)C(=O)c1c(NC(=O)c2cccs2)sc2c1CCC2,36*,0,0,18
O=C(Nc1ccc2c(c1)CN(Cc1cc3ccccc3[nH]1)CC2)C1CCCO1 (configuration not stated),4,0,-1,15
O=C(O)CCCCCN1C(=O)/C(=C/c2cccc(O)c2)SC1=S,45*,-1,4,11
COc1ccc(OC)c(/C=C2\SC(=Nc3ccc(O)cc3)NC2=O)c1,54*,0,1,5
Oc1ccc(CCNc2nc(Nc3ccc4ncccc4c3)nc3c2ncn3-c2ccccc2)cc1,46*,0,0,1
COc1ccc(C2NC(=O)NC(C)=C2C(=O)OC(C)C)cc1Br (configuration not stated),-2,0,0,4
Cc1nc2cc(-c3cccc(F)c3)nn2c(C)c1CCC(=O)O,43*,0,-3,-3
CC(C)(C)C1CCc2c(sc(NC(=O)c3ccccc3F)c2C(=O)O)C1 (configuration not stated),43*,1,-1,8
N=c1sc2c(n1CC(=O)c1ccc(I)cc1)CCCC2,-42,0,1,0
CO/N=C/c1ccc(OC)c(Oc2nc(OC)cc(OC)n2)c1,33*,0,2,4
Cc1ccc(C(C)C)c(OCC(O)Cn2c(C)nc3ccccc32)c1 (configuration not stated),50*,0,3,-3
Cc1nc(SCC(=O)N(C(C)C)C(C)C)c2c(C)c(C)sc2n1,51*,0,1,-4
Cn1c(=O)c2c(nc(Cl)n2Cc2ccc([N+](=O)[O-])cc2)n(C)c1=O,5,0,0,5
CC(=O)c1ccccc1OCCCN1CCOCC1,6,0,-1,31
C/C(=N/NC(=O)c1ccccn1)c1cccs1,66*,0,-5,-10
COc1ccc(-c2cc(NCCc3ccc(O)cc3)nc(N)n2)cc1,-44,0,-1,7
CCN(CC)/C(=C\C#N)c1ccc(F)cc1,-2,0,-1,-7
CCCCOc1ccc(-c2nn(-c3ccccc3)cc2/C=c2\sc3nc(=O)c(C)nn3c2=O)cc1C,9,0,0,-24
Cn1c(NN)nc2sc3c(c2c1=O)CCC(C(C)(C)C)C3 (configuration not stated),8,0,0,11
COc1ccc(C(=O)Nc2noc3ccccc23)cc1,86*,0,-11,-5
SMILES,TEAD-YAP block,FBW7 act,GPR151 activ,MITF primary
Cc1[nH]c2ccc(-c3nnc(SCC(=O)N(C(C)C)C(C)C)o3)cc2c1C,36*,0,-1,18
COc1cc(Nc2nccn3c(-c4cccc(N)c4)cnc23)cc(OC)c1OC,43*,-1,0,2
COc1ccc(Cl)cc1N1CC(C(=O)Nc2nnc(C)s2)CC1=O (configuration not stated),-6,0,-1,13
CN1CCN(c2ncn(-c3ccc(Nc4nccc(-c5cc(F)cc(N6CCC(O)CC6)c5)n4)cc3)n2)CC1,67*,0,-1,2
O=C(NCc1nc2ccccc2[nH]1)c1ccc2nc(-c3ccc(N4CCOCC4)nc3)sc2c1,-49,6.9*,0,2
COc1ccc(-c2cc3nc(C)c(CCC(=O)O)c(C)n3n2)c(OC)c1,39*,0,2,-8
Cc1csc(CNC(=O)CCc2nnc(Cc3cccc(C(F)(F)F)c3)o2)n1,-7,0,0,-6
CN(C)c1ccc(/C=C(\C(N)=O)c2nc3ccccc3[nH]2)cc1,83*,0,-3,-7
CCOC(=O)C1CCCN(c2cc(Nc3ccc4c(c3)OCCO4)c3c4c(onc24)-c2ccccc2C3=O)C1 (configuration not stated),38*,0,0,4
N#Cc1cnc(SCc2cc(=O)n3ccccc3n2)nc1N,-9,16*,0,3
CCOc1cc(OCC)cc(C(=O)Nc2ccccc2C(=O)OC)c1,-12,0,0,12
CCNc1ccc(C(=O)N/N=C(\C)c2cccs2)cc1[N+](=O)[O-],50*,0,-1,16
COc1ccccc1-n1c(CNC(=O)COc2ccccc2)nnc1SCC(=O)N1N=C(c2cccs2)CC1c1ccc(F)cc1 (configuration not stated),24,0,-1,0
CC(C)C[C@@H]1NC(=O)[C@H]2CN(C(=O)Oc3cccc4ccccc34)CCN2C1=O,7,0,0,-5
c1ccc(Nc2nc(Nc3ccc(N4CCOCC4)cc3)c3ncn(-c4ccsc4)c3n2)nc1,37*,0,1,2
COc1ccc(CCNC(=O)CCc2nc3cccnc3n2-c2ccccc2)cc1OC,-1,0,-1,6
O=C(Cn1ncn2nc(-c3cccs3)cc2c1=O)NC1CCCc2ccccc21 (configuration not stated),2,0,1,6
CN(C)S(=O)(=O)Nc1ccc(N2CCC(NCCc3ccncc3)CC2)cc1,2,0,0,7
CC(C)c1ccc2nc(SCC(=O)N3CC(=O)Nc4ccccc43)c(C#N)cc2c1,8,0,0,19
O=C1c2ccccc2NC2(CCCCC2)N1c1ccc(O)cc1,58*,0,-2,-13
COc1cc(C(=O)Nc2ccc3c(c2)Nc2ccccc2CC3)cc(OC)c1OC,62*,0,0,-1
O=C(N/N=C/c1cc(Cl)ccc1O)c1cncc(Br)c1,7,0,0,63*
O=C1C(Cl)=C(Nc2cccc(O)c2)C(=O)N1c1cccc(Cl)c1Cl,53*,0,-1,10
Cc1ccccc1S(=O)(=O)Nc1cc2c3c(oc2c2ccccc12)CCC(C(C)(C)C)C3 (configuration not stated),17,0,0,-16
N#Cc1cc([N+](=O)[O-])ccc1NC(=O)COC(=O)C1CC1,3,0,1,9
CS(=O)(=O)N1CCN(C2CCCC2)CC1,3,0,1,21
CC[C@H](C)NC(=O)CCCc1nnc2n(CCC(C)C)c(=O)c3sccc3n12,1,0,-1,2

# Assay outcomes as filed in PubChem BioAssay.
